PubChem BioAssay (NCATS)
Several values for one entry are separate records, joined by “and”; a condition that tells them apart may be missing. Equal entries are not always repeated. A number with no mark means an inactive call. Inconclusive results are not listed. A call without a number means that no potency is given here. Activity calls are given as the source filed them. Unless noted, the call rests on the fitted dose curve; in most records, active means well fitted curve in the direction sought with a large enough effect; inconclusive means small, poorly fitted or top-dose-only effect, or another doubt; inactive means no such curve, though single readings can be large; an effect the other way counts as inactive or inconclusive.

Tests used:
Hek293T = assay: Primary qHTS to identify gynecologic anti-cancer compounds using libraries of approved drugs and bioactive compounds (AID 1345084); conditions: Gynecologic cancer cell panel viability, ATPlite luminescence, 48 h, control line for the selectivity index; series mostly up to 57.5 µM; further: nearly all actives have a fitted effect of over 55% in size; further: potency means the concentration at half of the fitted maximal effect
How it was run: (§1)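 Cytotoxicity screen measuring ATP content by luciferase luminescence. Each compound is applied at five concentrations for 48 h at 37 C with 5% CO2.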

JEG-3 = assay: as above; conditions: Gynecologic cancer cell panel viability, ATPlite luminescence, 48 h; series mostly up to 57.5 µM
How it was run: as §1

PA-1 = assay: as above; conditions: Gynecologic cancer cell panel viability, ATPlite luminescence, 48 h; series mostly up to 57.5 µM
How it was run: as §1

SKOV3 = assay: as above; conditions: Gynecologic cancer cell panel viability, ATPlite luminescence, 48 h; series mostly up to 57.5 µM
How it was run: as §1

Tov-21-G = assay: as above; conditions: Gynecologic cancer cell panel viability, ATPlite luminescence, 48 h; series mostly up to 57.5 µM
How it was run: as §1

Tov112D = assay: as above; conditions: Gynecologic cancer cell panel viability, ATPlite luminescence, 48 h; series mostly up to 57.5 µM
How it was run: as §1

OV90 = assay: as above; conditions: Gynecologic cancer cell panel viability, ATPlite luminescence, 48 h; series mostly up to 57.5 µM
How it was run: as §1

[1] = Drug repurposing screens with cells derived from glioblastoma tumor samples (AID 1345199); conditions: GBM patient neurospheres viability, ATP luminescence, 48 h; further: nearly all actives have a fitted effect of over 40% in size; further: potency means the concentration at half of the fitted maximal effect
How it was run: (§2)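 Four patient lines of CD133+ GBM neurospheres were screened at several concentrations; hits were retested in those lines plus three slower-growing GBM lines, using 48-hour treatment and ATP-based viability.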

[2] = target: Nuclear receptor subfamily 1 group I member 2 (Rattus norvegicus) (UniProt Q9R1A7); assay: qHTS assay for small molecule activators of the rat pregnane X receptor (rPXR) signaling pathway (AID 651751; call rule not given here); conditions: rPXR reporter cells, luciferase (One-Glo), 24 h
[3] = qHTS assay for small molecule activators of the human pregnane X receptor (PXR) signaling pathway (AID 720659; call rule not given here)
astro = assay: Drug repurposing screens with cells derived from glioblastoma tumor samples (AID 1345199); conditions: viability, ATP luminescence, 48 h; series mostly up to 45.9 µM; further: nearly all actives have a fitted effect of over 40% in size; further: potency means the concentration at half of the fitted maximal effect
How it was run: as §2

[4] = at 91.6 µM (top of the series), tumour line B
[5] = at 99.2 µM (top of the series), tumour line C
[6] = at 45.9 µM (top of the series), tumour line B
[7] = at 45.9 µM (top of the series), tumour line D
[8] = at 46.1 µM (top of the series), tumour line C
[9] = at 91.6 µM (top of the series), tumour line A
[10] = at 91.6 µM (top of the series), tumour line D

Nuclear receptor subfamily 1 group I member 2 (Rattus norvegicus), sequence (Q9R1A7 whole entry, looked up): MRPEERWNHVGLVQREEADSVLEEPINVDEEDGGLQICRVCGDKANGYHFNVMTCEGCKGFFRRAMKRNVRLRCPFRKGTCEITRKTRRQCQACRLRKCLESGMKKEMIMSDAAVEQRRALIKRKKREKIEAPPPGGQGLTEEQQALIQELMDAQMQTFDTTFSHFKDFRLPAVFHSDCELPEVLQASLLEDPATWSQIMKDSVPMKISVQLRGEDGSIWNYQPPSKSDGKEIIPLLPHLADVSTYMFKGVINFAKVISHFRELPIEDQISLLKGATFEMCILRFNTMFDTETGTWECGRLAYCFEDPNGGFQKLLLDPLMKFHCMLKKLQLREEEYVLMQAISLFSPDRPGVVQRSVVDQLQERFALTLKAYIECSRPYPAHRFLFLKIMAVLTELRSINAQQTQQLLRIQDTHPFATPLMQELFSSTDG

In the case of Nc1ccc(C(=O)N2CC3CC(CN(Cc4ccccc4)C3)C2)cc1, the Potency (Hek293T) is reported as “inactive”, the Potency (JEG-3) is reported as “inactive” and the Potency (PA-1) is reported as “inactive”. The Potency (SKOV3) was “inactive”, the Potency (Tov-21-G) was “inactive” and the Potency (Tov112D) was “inactive”.
In the case of CC[C@@]1(O)C(=O)OCc2c1cc1n(c2=O)Cc2c-1nc1ccccc1c2/C=N/OC(C)(C)C, the Potency (Hek293T) is reported as 0.355 µM (active), the Potency (JEG-3) is reported as “inactive” and the Potency (OV90) is reported as 8.91 µM (active). For the same compound, the Potency (Tov-21-G) was 1.41 µM (active).
In the case of CCC(CN)=C(c1ccccc1)c1ccccc1, the Potency (Hek293T) is reported as “inactive”, the Potency (JEG-3) is reported as “inactive” and the Potency (PA-1) is reported as “inactive”. The Potency (SKOV3) was “inactive”, the Potency (Tov-21-G) was “inactive” and the Potency (Tov112D) was “inactive”.
With CCCC(=O)c1cc(O)c(O)cc1O the Potency (Hek293T) was “inactive”, the Potency (JEG-3) was “inactive” and the Potency (OV90) was “inactive”. For the same compound, the Potency (Tov-21-G) was “inactive”, the Potency (Tov112D) was “inactive” and the activity, negative = cell killing [1, 4] was -19.8%. The activity, negative = cell killing [1, 5] was -23.6%, the max response [2] was -4.26% and the outcome [3] was “inactive”.
With CC(=O)Nc1ccc(S(=O)(=O)Nc2cc(C)on2)cc1 the Potency (Hek293T) was “inactive”, the Potency (JEG-3) was “inactive” and the Potency (OV90) was “inactive”. For the same compound, the Potency (PA-1) was “inactive”, the Potency (Tov-21-G) was “inactive” and the Potency (Tov112D) was “inactive”. It also gave an activity, negative = cell killing [1, 6] of 4.82%, an activity, negative = cell killing [1, 7] of -21% and an activity, negative = cell killing [1, 8] of -0.236%. For the same compound, the Potency (astro) was “inactive”.
For c1ccc2occc2c1, the Potency (Hek293T) was “inactive”, the Potency (JEG-3) was “inactive” and the Potency (OV90) was “inactive”. For the same compound, the Potency (PA-1) was “inactive”, the Potency (Tov-21-G) was “inactive” and the Potency (Tov112D) was “inactive”. The activity, negative = cell killing [1, 9] was -19.3%, the activity, negative = cell killing [1, 4] was -4.88% and the activity, negative = cell killing [1, 10] was -16%. The activity, negative = cell killing [1, 5] was 4.01%, the Potency (astro) was “inactive” and the max response [2] was 2.28% and 7.63% and -1.22%.
In the case of C[C@H]1C[C@H]2[C@@H]3CCC4=CC(=O)C=C[C@]4(C)[C@H]3C(=O)C[C@]2(C)[C@@]1(O)C(=O)CO, the Potency (Hek293T) is reported as “inactive”, the Potency (JEG-3) is reported as “inactive” and the Potency (PA-1) is reported as “inactive”. For the same compound, the Potency (SKOV3) was “inactive”, the Potency (Tov-21-G) was “inactive” and the Potency (Tov112D) was “inactive”.
In the case of C1=CC2C3C=CC(C3)C2C1 (centres undefined), the Potency (Hek293T) is reported as “inactive”, the Potency (JEG-3) is reported as “inactive” and the Potency (OV90) is reported as “inactive”. The Potency (PA-1) was “inactive”, the Potency (Tov-21-G) was “inactive” and the Potency (Tov112D) was “inactive”. The activity, negative = cell killing [1, 9] was -19.8%, the activity, negative = cell killing [1, 4] was -14.6% and the activity, negative = cell killing [1, 10] was -19.1%. For the same compound, the activity, negative = cell killing [1, 5] was 15.3%, the Potency (astro) was “inactive” and the max response [2] was 2.57%. For the same compound, the outcome [3] was “inactive”.
In the case of CCCCCOc1ccc(C2SC(=O)NC2=O)cc1OCC (centres undefined), the Potency (Hek293T) is reported as “inactive”, the Potency (JEG-3) is reported as “inactive” and the Potency (OV90) is reported as “inactive”. The Potency (PA-1) was “inactive”, the Potency (Tov-21-G) was “inactive” and the Potency (Tov112D) was “inactive”. For the same compound, the activity, negative = cell killing [1, 6] was -6.4%, the activity, negative = cell killing [1, 7] was -4.3% and the activity, negative = cell killing [1, 8] was -14.2%. For the same compound, the Potency (astro) was “inactive”.
With CCNC(=O)NCCCOc1cccc(CN2CCCCC2)c1 the Potency (Hek293T) was “inactive”, the Potency (JEG-3) was “inactive” and the Potency (PA-1) was “inactive”. For the same compound, the Potency (SKOV3) was “inactive”, the Potency (Tov-21-G) was “inactive” and the Potency (Tov112D) was “inactive”. The activity, negative = cell killing [1, 6] was -3.43%, the activity, negative = cell killing [1, 7] was -22.4% and the activity, negative = cell killing [1, 8] was -25.1%. For the same compound, the Potency ([1]; tumour line A) was 17.8 µM (active) and the Potency (astro) was “inactive”.
In the case of C=CC[N+]1([C@H]2C[C@H]3[C@@H]4CC[C@H]5C[C@H](OC(C)=O)[C@@H](N6CCCCC6)C[C@]5(C)[C@H]4CC[C@]3(C)[C@H]2OC(=O)CC)CCCCC1, the Potency (Hek293T) is reported as “inactive”, the Potency (JEG-3) is reported as “inactive” and the Potency (PA-1) is reported as “inactive”. For the same compound, the Potency (SKOV3) was “inactive”, the Potency (Tov-21-G) was “inactive” and the Potency (Tov112D) was “inactive”. The activity, negative = cell killing [1, 6] was -10%, the activity, negative = cell killing [1, 7] was -23% and the activity, negative = cell killing [1, 8] was -14.4%. The Potency ([1]; tumour line A) was 6.31 µM (active) and the Potency (astro) was “inactive”.
For Nc1ccc(C(=O)OCC(O)CO)cc1 (centres undefined), the Potency (Hek293T) was “inactive”, the Potency (JEG-3) was “inactive” and the Potency (OV90) was “inactive”. For the same compound, the Potency (SKOV3) was “inactive”, the Potency (Tov-21-G) was “inactive” and the Potency (Tov112D) was “inactive”.
For CC(=O)N(CC(O)CO)c1c(I)c(C(=O)NCCO)c(I)c(C(=O)NCC(O)CO)c1I (centres undefined), the Potency (Hek293T) was “inactive”, the Potency (JEG-3) was “inactive” and the Potency (OV90) was “inactive”. The Potency (PA-1) was “inactive”, the Potency (Tov-21-G) was “inactive” and the Potency (Tov112D) was “inactive”. The activity, negative = cell killing [1, 6] was -10.8%, the activity, negative = cell killing [1, 7] was 12.9% and the activity, negative = cell killing [1, 8] was -5.5%. For the same compound, the Potency (astro) was “inactive”.
In the case of CN1N=C(C(N)=O)CCC1=O, the Potency (Hek293T) is reported as “inactive”, the Potency (JEG-3) is reported as “inactive” and the Potency (OV90) is reported as “inactive”. The Potency (Tov-21-G) was “inactive” and the Potency (Tov112D) was “inactive”.
For C/C(=N\O)[C@@H](C)NCC(C)(C)CN[C@H](C)/C(C)=N/O, the Potency (Hek293T) was “inactive”, the Potency (JEG-3) was “inactive” and the Potency (PA-1) was “inactive”. For the same compound, the Potency (SKOV3) was “inactive”, the Potency (Tov-21-G) was “inactive” and the Potency (Tov112D) was “inactive”.
With CC(NCCC(c1ccccc1)c1ccccc1)c1ccccc1 (centres undefined) the Potency (Hek293T) was “inactive”, the Potency (JEG-3) was “inactive” and the Potency (OV90) was 28.2 µM (active). The Potency (Tov-21-G) was “inactive” and the Potency (astro) was 25.1 µM (active).
For COC(=O)c1c(Cl)c(Cl)c(C(=O)OC)c(Cl)c1Cl, the Potency (Hek293T) was “inactive”, the Potency (JEG-3) was “inactive” and the Potency (OV90) was “inactive”. The Potency (PA-1) was “inactive”, the Potency (Tov-21-G) was “inactive” and the Potency (Tov112D) was “inactive”. The activity, negative = cell killing [1, 4] was -13.9%, the activity, negative = cell killing [1, 10] was -16.3% and the activity, negative = cell killing [1, 5] was -5.72%. For the same compound, the Potency (astro) was “inactive” and the max response [2] was 2.2%.
With NC(=O)NC1N=C([O][Al])NC1=O (centres undefined) the Potency (Hek293T) was “inactive”, the Potency (JEG-3) was “inactive” and the Potency (OV90) was “inactive”. The Potency (SKOV3) was “inactive”, the Potency (Tov-21-G) was “inactive” and the Potency (Tov112D) was “inactive”.
In the case of CCCCCOc1ccccc1/C(=C\SC)n1ccnc1, the Potency (Hek293T) is reported as “inactive”, the Potency (JEG-3) is reported as “inactive” and the Potency (OV90) is reported as “inactive”. The Potency (Tov-21-G) was “inactive” and the Potency (Tov112D) was “inactive”.
In the case of O=C(OCCN1CCOCC1)c1cccnc1Nc1cccc(C(F)(F)F)c1, the Potency (Hek293T) is reported as “inactive”, the Potency (JEG-3) is reported as “inactive” and the Potency (PA-1) is reported as “inactive”. The Potency (SKOV3) was “inactive”, the Potency (Tov-21-G) was “inactive” and the Potency (Tov112D) was “inactive”.
In the case of CC(C(=O)O)c1ccc(/C=C2\CCCCC2=O)cc1 (centres undefined), the Potency (Hek293T) is reported as “inactive”, the Potency (JEG-3) is reported as “inactive” and the Potency (OV90) is reported as “inactive”. For the same compound, the Potency (PA-1) was “inactive”, the Potency (Tov-21-G) was “inactive” and the Potency (Tov112D) was “inactive”. For the same compound, the Potency (astro) was “inactive”.
In the case of CC(C)=CCC/C(C)=C/CC/C(C)=C/C(=O)OCC(=O)[C@@]1(O)CC[C@H]2[C@@H]3CCC4=CC(=O)C=C[C@]4(C)[C@H]3[C@@H](O)C[C@@]21C, the Potency (Hek293T) is reported as 35.5 µM (active), the Potency (JEG-3) is reported as “inactive” and the Potency (OV90) is reported as “inactive”. For the same compound, the Potency (Tov-21-G) was “inactive”.
With CCOC(=O)c1ccc(O)c(O)c1 the Potency (Hek293T) was “inactive”, the Potency (JEG-3) was “inactive” and the Potency (OV90) was “inactive”. The Potency (Tov-21-G) was “inactive” and the Potency (Tov112D) was “inactive”.
